Reference: PMC11006913
Residue numbers refer to the chain shown, from its start.

Experiments:
Test in all cases: PBM; 200 nM protein, PBS
Conditions in all cases: dsDNA, one strand shown
NKX2-4 [1] = target: T1, NKX2-4 (Homo sapiens, UniProt Q9H2Z4 175-261, P217L)
T1 sequence: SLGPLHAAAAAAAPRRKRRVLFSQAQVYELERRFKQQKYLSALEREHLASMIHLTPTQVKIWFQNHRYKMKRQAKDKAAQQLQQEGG

NKX2-6 [2] = target: T2, NKX2-6 (Homo sapiens, UniProt A6NCS4 118-204, R150C)
T2 sequence: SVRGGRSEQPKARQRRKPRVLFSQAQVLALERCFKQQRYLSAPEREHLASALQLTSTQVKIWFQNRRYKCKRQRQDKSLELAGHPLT

NKX2-6 [3] = target: T3, NKX2-6 (Homo sapiens, UniProt A6NCS4 118-204)
T3 sequence: T2 sequence with C33R

NKX2-4 [4] = target: T4, NKX2-4 (Homo sapiens, UniProt Q9H2Z4 175-261, R246Q)
T4 sequence: T1 sequence with L43P, R72Q

NKX2-6 [5] = target: T5, NKX2-6 (Homo sapiens, UniProt A6NCS4 118-204, F151L)
T5 sequence: T2 sequence with C33R, F34L

NKX2-4 [6] = target: T6, NKX2-4 (Homo sapiens, UniProt Q9H2Z4 175-261, T231S)
T6 sequence: T1 sequence with L43P, T57S

NKX2-4 [7] = target: T7, NKX2-4 (Homo sapiens, UniProt Q9H2Z4 175-261)
T7 sequence: T1 sequence with L43P

NKX3-2 [8] = target: NKX3-2 (Homo sapiens, UniProt P78367 192-278, P234S)
NKX3-2 [9] = target: NKX3-2 (Homo sapiens, UniProt P78367 192-278)
VAX1 [10] = target: VAX1 (Homo sapiens, UniProt Q5SQQ9 86-172)
VAX1 [11] = target: VAX1 (Homo sapiens, UniProt Q5SQQ9 86-172, T142I)
VAX1 [12] = target: VAX1 (Homo sapiens, UniProt Q5SQQ9 86-172, K157R)
Chain of VAX1 (Homo sapiens, UniProt Q5SQQ9 86-172, K157R) (Q5SQQ9 86-172 K157R): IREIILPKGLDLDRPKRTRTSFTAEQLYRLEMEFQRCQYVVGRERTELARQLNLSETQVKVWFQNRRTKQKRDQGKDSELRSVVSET

Chain of NKX3-2 (Homo sapiens, UniProt P78367 192-278, P234S) (P78367 192-278 P234S): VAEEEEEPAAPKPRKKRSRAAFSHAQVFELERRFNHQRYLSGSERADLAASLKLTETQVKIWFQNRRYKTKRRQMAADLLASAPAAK
Chain of VAX1 (Homo sapiens, UniProt Q5SQQ9 86-172, T142I) (Q5SQQ9 86-172 T142I): as the sequence (Q5SQQ9 86-172 K157R) above, with T57I, R72K counted along it
Chain of VAX1 (Homo sapiens, UniProt Q5SQQ9 86-172) (Q5SQQ9 86-172): as the sequence (Q5SQQ9 86-172 K157R) above, with R72K counted along it
Chain of NKX3-2 (Homo sapiens, UniProt P78367 192-278) (P78367 192-278): as the sequence (P78367 192-278 P234S) above, with S43P counted along it

For AAGTGGAA, the binding signal (NKX2-4 [1]) was 12.4 upbm affinity estimate (log intensity, higher = more binding, comparable within an allelic series), the binding signal (NKX2-6 [2]) was 11.6 upbm affinity estimate (log intensity, higher = more binding, comparable within an allelic series) and the binding signal (NKX2-6 [3]) was 13.3 upbm affinity estimate (log intensity, higher = more binding, comparable within an allelic series). The binding signal (NKX2-4 [4]) was 12.9 upbm affinity estimate (log intensity, higher = more binding, comparable within an allelic series) and the binding signal (NKX2-6 [5]) was 10.6 upbm affinity estimate (log intensity, higher = more binding, comparable within an allelic series).
With CCGGTAAC the binding signal (NKX2-4 [1]) was 9.94 upbm affinity estimate (log intensity, higher = more binding, comparable within an allelic series), the binding signal (NKX2-4 [6]) was 9.84 upbm affinity estimate (log intensity, higher = more binding, comparable within an allelic series) and the binding signal (NKX2-4 [7]) was 9.9 upbm affinity estimate (log intensity, higher = more binding, comparable within an allelic series). The binding signal (NKX2-4 [4]) was 9.93 upbm affinity estimate (log intensity, higher = more binding, comparable within an allelic series).
For CGCCACAA, the binding signal (NKX2-4 [1]) was 9.76 upbm affinity estimate (log intensity, higher = more binding, comparable within an allelic series), the binding signal (NKX2-4 [6]) was 9.79 upbm affinity estimate (log intensity, higher = more binding, comparable within an allelic series) and the binding signal (NKX2-4 [7]) was 9.73 upbm affinity estimate (log intensity, higher = more binding, comparable within an allelic series). The binding signal (NKX2-4 [4]) was 9.79 upbm affinity estimate (log intensity, higher = more binding, comparable within an allelic series).
For ATCCACTC, the binding signal (NKX2-4 [1]) was 12.4 upbm affinity estimate (log intensity, higher = more binding, comparable within an allelic series) and the binding signal (NKX3-2 [8]) was 12.5 upbm affinity estimate (log intensity, higher = more binding, comparable within an allelic series).
CTCAAGAG was tested, and the binding signal (NKX2-4 [1]) was 12.4 upbm affinity estimate (log intensity, higher = more binding, comparable within an allelic series), the binding signal (NKX2-4 [6]) was 12.8 upbm affinity estimate (log intensity, higher = more binding, comparable within an allelic series) and the binding signal (NKX2-4 [7]) was 12.3 upbm affinity estimate (log intensity, higher = more binding, comparable within an allelic series). For the same sequence, the binding signal (NKX2-4 [4]) was 13 upbm affinity estimate (log intensity, higher = more binding, comparable within an allelic series).
CCCGGCCC was tested, and the binding signal (NKX2-4 [1]) was 9.77 upbm affinity estimate (log intensity, higher = more binding, comparable within an allelic series), the binding signal (NKX2-4 [6]) was 9.78 upbm affinity estimate (log intensity, higher = more binding, comparable within an allelic series) and the binding signal (NKX2-4 [7]) was 9.81 upbm affinity estimate (log intensity, higher = more binding, comparable within an allelic series). The binding signal (NKX2-4 [4]) was 9.84 upbm affinity estimate (log intensity, higher = more binding, comparable within an allelic series).
With GGTACTCA the binding signal (NKX2-4 [1]) was 12.5 upbm affinity estimate (log intensity, higher = more binding, comparable within an allelic series), the binding signal (NKX2-4 [6]) was 12.9 upbm affinity estimate (log intensity, higher = more binding, comparable within an allelic series) and the binding signal (NKX2-4 [7]) was 12.4 upbm affinity estimate (log intensity, higher = more binding, comparable within an allelic series). For the same sequence, the binding signal (NKX2-4 [4]) was 12.9 upbm affinity estimate (log intensity, higher = more binding, comparable within an allelic series), the binding signal (NKX3-2 [8]) was 12.5 upbm affinity estimate (log intensity, higher = more binding, comparable within an allelic series) and the binding signal (NKX3-2 [9]) was 12.6 upbm affinity estimate (log intensity, higher = more binding, comparable within an allelic series).
In the case of CCCGGCAG, the binding signal (NKX2-4 [1]) is reported as 9.62 upbm affinity estimate (log intensity, higher = more binding, comparable within an allelic series), the binding signal (NKX2-4 [6]) is reported as 9.52 upbm affinity estimate (log intensity, higher = more binding, comparable within an allelic series) and the binding signal (NKX2-4 [7]) is reported as 9.63 upbm affinity estimate (log intensity, higher = more binding, comparable within an allelic series). The binding signal (NKX2-4 [4]) was 9.61 upbm affinity estimate (log intensity, higher = more binding, comparable within an allelic series), the binding signal (VAX1 [10]) was 7.23 upbm affinity estimate (log intensity, higher = more binding, comparable within an allelic series) and the binding signal (VAX1 [11]) was 7.18 upbm affinity estimate (log intensity, higher = more binding, comparable within an allelic series). The binding signal (VAX1 [12]) was 7.28 upbm affinity estimate (log intensity, higher = more binding, comparable within an allelic series).
CACTCAAA was tested, and the binding signal (NKX2-4 [1]) was 12.4 upbm affinity estimate (log intensity, higher = more binding, comparable within an allelic series), the binding signal (NKX3-2 [8]) was 12.3 upbm affinity estimate (log intensity, higher = more binding, comparable within an allelic series) and the binding signal (NKX3-2 [9]) was 12.3 upbm affinity estimate (log intensity, higher = more binding, comparable within an allelic series).
For CGGTCGAC, the binding signal (NKX2-4 [1]) was 9.4 upbm affinity estimate (log intensity, higher = more binding, comparable within an allelic series), the binding signal (NKX2-4 [6]) was 9.24 upbm affinity estimate (log intensity, higher = more binding, comparable within an allelic series) and the binding signal (NKX2-4 [7]) was 9.3 upbm affinity estimate (log intensity, higher = more binding, comparable within an allelic series). For the same sequence, the binding signal (NKX2-4 [4]) was 9.39 upbm affinity estimate (log intensity, higher = more binding, comparable within an allelic series), the binding signal (VAX1 [10]) was 7.17 upbm affinity estimate (log intensity, higher = more binding, comparable within an allelic series) and the binding signal (VAX1 [11]) was 7.28 upbm affinity estimate (log intensity, higher = more binding, comparable within an allelic series). For the same sequence, the binding signal (VAX1 [12]) was 7.34 upbm affinity estimate (log intensity, higher = more binding, comparable within an allelic series).
With CTGAAAAG the binding signal (NKX2-4 [1]) was 11 upbm affinity estimate (log intensity, higher = more binding, comparable within an allelic series), the binding signal (NKX2-4 [7]) was 10.8 upbm affinity estimate (log intensity, higher = more binding, comparable within an allelic series) and the binding signal (NKX2-4 [4]) was 11.1 upbm affinity estimate (log intensity, higher = more binding, comparable within an allelic series).
CCGACGTC was tested, and the binding signal (NKX2-4 [1]) was 9.19 upbm affinity estimate (log intensity, higher = more binding, comparable within an allelic series), the binding signal (NKX2-4 [6]) was 9.13 upbm affinity estimate (log intensity, higher = more binding, comparable within an allelic series) and the binding signal (NKX2-4 [7]) was 9.23 upbm affinity estimate (log intensity, higher = more binding, comparable within an allelic series). For the same sequence, the binding signal (NKX2-4 [4]) was 9.18 upbm affinity estimate (log intensity, higher = more binding, comparable within an allelic series).
For CAGCCCAG, the binding signal (NKX2-4 [1]) was 9.47 upbm affinity estimate (log intensity, higher = more binding, comparable within an allelic series), the binding signal (NKX2-4 [6]) was 9.32 upbm affinity estimate (log intensity, higher = more binding, comparable within an allelic series) and the binding signal (NKX2-4 [7]) was 9.45 upbm affinity estimate (log intensity, higher = more binding, comparable within an allelic series). The binding signal (NKX2-4 [4]) was 9.54 upbm affinity estimate (log intensity, higher = more binding, comparable within an allelic series).
